Assay outcomes as filed in PubChem.
HT1080 IDH1KD tx: qHTS for induction of synthetic lethality in tumor cells producing 2HG: qHTS for the HT-1080-IDH1KD cell line; 2% of 360,000 active; HT-1080 IDH1 knockdown viability, ATP luminescence, 48 h; Potency, µM (series often up to 46.1 µM), without a hit: top-dose activity, negative = toxicity, hits mostly cytotoxic;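 note: 0% = DMSO wells and -100% = cell-free medium wells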
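In this qHTS, HT-1080 cells depleted of IDH1 are exposed for 48 h at 37 °C to compound titrations. Toxicity is scored from CellTiter-Glo luminescence, with DMSO as full viability and medium alone as none.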
ATXN2 expr inh: Primary qHTS for Inhibitors of ATXN expression. 0.72% of 360,000 active. HEK-293 ATXN2-luciferase reporter, luminescence, 24 h. Potency, µM (doses to about 57 µM), for inactives: top-dose activity change, negative = inhibition, most hits filed as inhibitors. AID 1745845, 2022; note: % is set by controls: 0 for no effect and ±100 for the full control effect; nearly all actives have a fitted effect of over 55% in size
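ATXN2-luciferase reporter cells (luciferase flanked by upstream and downstream ATXN2 gene portions) were treated 24 h at 37 °C with compounds at up to 57 uM. SteadyGlo luminescence gave expression; GF-AFC fluorescence gave viability.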
KB-V1 cytotox: qHTS assay for MDR1-selective chemotherapeutics: Primary screen using the drug-selected MDR subline cells KB-V1. KB-V1 MDR cells viability, CellTiter-Glo, 72 h. Potency, µM (highest dose often 46.1 µM), actives largely listed as cytotoxic. 3.4% of 400,000 active; note: % is set by controls: 0 for no effect and ±100 for the full control effect; nearly all actives have a fitted effect of over 60% in size
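Luminescent ATP read-out (CellTiter-Glo, 10 min) measures survival of drug-selected KB-V1 MDR cells after 72 h, 37 degrees C compound exposure. Medium: phenol-red-free DMEM, 10% FBS. Values from fitted concentration-response curves.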
HT1080NT lethal: qHTS for induction of synthetic lethality in tumor cells producing 2HG: qHTS for the HT-1080-NT fibrosarcoma cell line | HT-1080-NT fibrosarcoma viability, CellTiter-Glo ATP luminescence, 48 h | Potency, µM (titrated, usually from 46.1 µM), inactives show at the top dose activity, negative = less viability, actives largely listed as cytotoxic | 1.6% of 360,000 active | AID 686970, 2013;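 note: NT is the 2HG producing partner of a matched IDH1 knockdown line; 0% = DMSO-treated cells and -100% = media-only wells without cells; nearly all actives have a fitted effect of over 55% in size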
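Compounds were tested in concentration-response format on HT-1080-NT cells for 48 hours at 37 degrees C. Cell viability came from CellTiter-Glo luminescence; curves were classified by r2, response magnitude and activity.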
ATXN viability: Viability Counterscreen for Primary qHTS for Inhibitors of ATXN expression | Potency, µM (highest dose often 56.7 µM), hits mostly cytotoxic | S2 cells (HEK-293 line with an ATXN2-luciferase reporter) viability, CellTiter-Fluor protease fluorescence, 24 h | AID 651635, 2014 | 0.49% of 400,000 active; note: nearly all actives have a fitted effect of over 40% in size
KB-3-1 tox: qHTS assay for MDR1-selective chemotherapeutics: Primary screen using the parental adenocarcinoma cell KB-3-1 | AID 1347075, 2019 | KB-3-1 viability, CellTiter-Glo ATP luminescence, 72 h | Potency, µM (highest dose often 46.1 µM), most hits filed as cytotoxic | 1.4% of 400,000 active; note: % is set by controls: 0 for no effect and ±100 for the full control effect; nearly all actives have a fitted effect of over 60% in size
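Luminescent ATP read-out (CellTiter-Glo) measures survival of drug-naive KB-3-1 cells after 72 h compound exposure at 37 °C. Titration series was screened from lowest to highest concentration, with DMSO vehicle plates as background controls.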
* marks the source's active call; other numbers are inactive results; i = inactive; u = inconclusive; x = no result given. Compounds with a hit are over-represented: about 6.2% of the library has one in this group of screens. Calls come from the whole dose curve; as a rule, active = well fitted curve in the direction sought with a large enough effect; inconclusive = small, poorly fitted or top-dose-only effect, or another doubt; inactive = no such curve, though single readings can be large; an effect the other way counts as inactive or inconclusive. Potency is the fitted concentration of half-maximal effect.

SMILES | HT1080 IDH1KD tx | ATXN2 expr inh | KB-V1 cytotox | HT1080NT lethal | ATXN viability | KB-3-1 tox
COc1cccc(C(=O)Nc2ccc(N3CCN(C(=O)c4cccs4)CC3)cc2)c1 | 2.6µM* | -35% | 2.3µM* | u | i | 5.2µM*
O=C(COc1ccccc1C(=O)Nc1ccccc1)Nc1ccccc1F | x | x | i | x | x | i
CC1(C)OC2C(CO)OC(n3cnc4c(=S)nc[nH]c43)C2O1 (centres undefined) | -25% | -6% | u | -25% | i | u
O=C1c2cccc3cccc(c23)C(=O)N1CCN1CCN(CC(O)COc2ccccc2)CC1 (centres undefined) | 3% | -1% | i | 1% | i | i
CC(C)(C)c1cc(NC(=O)CCSc2nnc3ccccn23)cc(C(C)(C)C)c1 | u | u | 3.7µM* | -19% | i | i
CCOC(=O)Nc1sc(C)nc1-c1ccccc1 | 8% | 25% | u | 3% | i | i
Cc1ccc(SCCNC(=O)CN(c2cccc(C)c2C)S(C)(=O)=O)cc1 | x | -9% | i | x | i | i
CCOC(=O)C1=C(C)NC(=O)NC1/C(C)=C/c1ccccc1 (centres undefined) | u | -21% | 21µM* | -15% | i | i
COCCNC(=O)CSCc1nc(-c2ccc(SC)cc2)oc1C | 3% | 0% | 9.2µM* | 4% | i | u
O=c1[nH]c2ccccc2n1CCCSCCCn1c(=O)[nH]c2ccccc21 | -16% | -34% | 18µM* | -23% | u | 21µM*
CC1CCN(c2ccc(-c3nc(-c4ccccc4)no3)cc2[N+](=O)[O-])CC1 | x | 1% | i | x | i | i
O=C(NCc1ccc(Cl)cc1)C1CCN(S(=O)(=O)Cc2ccccc2)CC1 | x | -4% | i | x | u | i
C/C=C(\C)C(=O)OC1[C@H](OC(C)=O)C2(CO)C(CC1(C)C)C1=CCC3C4(C)CCC(O[C@@H]5O[C@H](C(=O)O)[C@@H](O[C@@H]6O[C@H](CO)[C@@H](O)[C@H](O)[C@H]6O)[C@H](O)[C@H]5O[C@H]5O[C@H](CO)[C@@H](O)[C@H](O)[C@H]5O)[C@](C)(CO)C4CCC3(C)[C@]1(C)C[C@H]2O (some centres undefined) | x | 8.9µM* | u | x | 14µM* | i
CS(=O)(=O)c1cc([N+](=O)[O-])c(Sc2nc3ccccc3[nH]2)c([N+](=O)[O-])c1 | 10µM* | u | i | 11µM* | u | i
COc1ccc(-c2csc(N(CCCN(C)C)C(=O)c3ccccc3F)n2)cc1 | -13% | x | i | -17% | i | i
Cc1ccc(N2C(=O)C3C4C=CC(CNC(=S)Nc5ccc(F)cc5)(O4)C3C2=O)cc1 (centres undefined) | 0% | -11% | i | 3% | i | i
Cc1ccn(-c2ccc(-c3ncco3)cc2)c(=O)c1-c1ccc2nc(N)ncc2c1 | x | -13% | x | x | x | x
O=[N+]([O-])c1ccc(OCC2CC(c3ccccc3)=NO2)cc1 (centres undefined) | 7% | 26% | i | 9% | i | i
CC(C)c1ccc(C2(C)NC(=O)N(CC(=O)NCC3COc4ccccc4O3)C2=O)cc1 (centres undefined) | 4% | -2% | 16µM* | -3% | i | i
COc1cccc(-c2sc3ccccc3c2-c2ccc(OCCN3CCCC3)cc2)c1 | u | 28µM* | u | u | u | u
O=C(Nc1ccc(-c2cn3ccccc3n2)cc1)c1ccco1 | u | 9% | 10µM* | u | i | i
Cc1ccc2c(c1)C(c1ccncc1)=NNC(c1ccccc1)=N2 | 15% | -25% | i | 17% | i | i
O=C(NCc1ccc2c(c1)CCN2C(=O)c1ccncc1)c1ccc(Cl)cc1 | x | x | u | x | x | i
O=S(=O)(c1cccc(-c2nc3ccccc3s2)c1)N1CCOCC1 | -7% | 2% | 16µM* | -8% | i | u
CCOC(=O)c1cc([N+](=O)[O-])c([N+](=O)[O-])cc1NC(C)=O | u | 6% | i | 7.3µM* | i | u
Cc1c(NC(=O)c2ccccc2)cc(C(C)C)c(O)c1S(=O)(=O)c1ccc(Cl)cc1 | x | 7% | i | x | i | i
